High-throughput results (PubChem)
In the library only some 7.9% were active in any assay of this set; here they are far more common.
KB-V1 cytotox = kills drug-selected multidrug resistant KB-V1 cells; 3.4% of 400,000 active; AID 1347076; Potency, µM (highest dose often 46.1 µM), hits mostly cytotoxic; KB-V1 MDR cells viability, CellTiter-Glo, 72 h; note: % is set by controls: 0 for no effect and ±100 for the full control effect; nearly all actives have a fitted effect of over 60% in size
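KB-V1 MDR subline cells in DMEM (phenol-red free, 10% FBS) exposed to compounds in qHTS concentration series for 72 h at 37 degrees C. Viability read by CellTiter-Glo luminescence; concentration-effect curves fitted after normalization and correction.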
KB-3-1 tox = kills parental KB-3-1 adenocarcinoma cells; KB-3-1 viability, CellTiter-Glo ATP luminescence, 72 h; 1.4% of 400,000 active; Potency, µM (doses to about 46.1 µM), actives largely listed as cytotoxic; AID 1347075; note: % is set by controls: 0 for no effect and ±100 for the full control effect; nearly all actives have a fitted effect of over 60% in size
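KB-3-1 parental drug-naive adenocarcinoma cells in DMEM/10% FBS, incubated 72 h at 37 C with pin-transferred compounds across a concentration series. Viability by CellTiter-Glo luminescence; concentration-response curves fitted after normalization.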
HT1080-NT tox = kills 2HG-producing HT-1080-NT fibrosarcoma cells. AID 686970. HT-1080-NT fibrosarcoma viability, CellTiter-Glo ATP luminescence, 48 h. Potency, µM (highest dose often 46.1 µM), for inactives: at the highest dose activity, negative = less viability, usual class: cytotoxic. 1.6% of 360,000 active;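 note: NT is the 2HG producing partner of a matched IDH1 knockdown line; 0% = DMSO-treated cells and -100% = media-only wells without cells; nearly all actives have a fitted effect of over 55% in size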
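750 cells/well, RPMI + 5% FBS; 2 h settle, compound pin-transfer, 48 h at 37 degrees C. CellTiter-Glo 10 min RT, luminescence. Normalized to DMSO and media-only wells.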
SW480 rerep = induces DNA re-replication in SW480 colon adenocarcinoma cells. SW480 DNA re-replication, Hoechst DNA content imaging, 48 h. Potency, µM (series often up to 46.1 µM), inactives show top-dose re-replication activation, most hits filed as activators. 1.8% of 340,000 active. AID 624297; note: % of control where 0% means no effect; nearly all actives have a fitted effect of over 55% in size
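SW480 cells exposed to compounds for 48 hr at 37 C, 5% CO2, then Hoechst-stained 40 min. Nuclear DNA content imaged by fluorescence scanning (405 nm excitation, 500-530 nm emission); re-replication scored as increased high-intensity nuclei.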
MCF10A rerep = inducers of DNA re-replication in MCF 10A breast cells; 2.9% of 350,000 active; MCF 10A DNA re-replication, Hoechst nuclear intensity, 48 h; Potency, µM (series often up to 46.1 µM), without a hit: top-dose activity, positive = re-replication, actives largely listed as activators; AID 624296; note: % of control where 0% means no effect; nearly all actives have a fitted effect of over 50% in size
HT1080 IDH1KD tx = HT-1080 IDH1 knockdown cell toxicity (counter line) | HT-1080 IDH1 knockdown viability, ATP luminescence, 48 h | Potency, µM (highest dose often 46.1 µM), for the others: top-dose activity, negative = toxicity, most hits filed as cytotoxic | 2% of 360,000 active;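 note: 0% = DMSO wells and -100% = cell-free medium wells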
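After a 2 h attachment period, IDH1KD HT-1080 cells took pin-transferred compound for 48 h at 37 °C; ATP-based luminescence after 10 min room-temperature reagent incubation reported viability.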
An asterisk follows results filed as active; i = inactive; ? = inconclusive; / = no result shown; [ ] = dose if it differs, or a comment. Calls come from the whole dose curve; as a rule, active = well fitted curve in the direction sought with a large enough effect; inconclusive = small, poorly fitted or top-dose-only effect, or another doubt; inactive = no such curve, though single readings can be large; an effect the other way counts as inactive or inconclusive. Potency is the fitted concentration of half-maximal effect.

SMILES	KB-V1 cytotox	KB-3-1 tox	HT1080-NT tox	SW480 rerep	MCF10A rerep	HT1080 IDH1KD tx
CCCCSc1nnc([C@H](C)NC(=O)OC(C)(C)C)o1	13µM*	i	4%	-3%	16%	-18%
CN(C)c1ccc(/C=C2\N=C(c3ccc(Cl)c([N+](=O)[O-])c3)NC2=O)cc1	i	?	-1%	7%	-3%	3%
Cc1ccc2c(c1)N(C(=O)N1CCC(C(=O)Nc3cccc(F)c3)CC1)CCO2	i	i	/	/	/	/
COc1ccc(OC)c(S(=O)(=O)Nc2ccc(O)c3ccccc23)c1	?	i	23µM*	?	?	?
COc1cccc(NC2c3ccccc3C(=O)N2Cc2ccccc2Cl)c1 (centres undefined)	i	i	?	21µM*	?	?
O=C(COc1ccccc1)OCc1cc(-c2ccco2)on1	?	i	-4%	-8%	-1%	-2%
CCCc1ccc(C2C3=C(CC(C)(C)CC3=O)NC3=C2C(=O)c2ccccc23)cc1 (centres undefined)	21µM*	?	?	-3%	5%	?
O=C(CCS(=O)(=O)c1ccccc1)Nc1nnc(C(F)(F)F)s1	?	?	?	13µM*	23µM*	18µM*
CCC(C)n1ncn(-c2ccc(N3CCN(c4ccc(O)cc4)CC3)cc2)c1=O (centres undefined)	i	1.5µM*	?	-8%	?	?
c1cnc2c(c1)ccc1cccnc12	?	?	7.3µM*	?	?	7.3µM*
COc1ccc(-c2nc(SCC(=O)NCc3ccco3)c(-c3ccccc3)[nH]2)cc1OC	i	i	5%	1%	21µM*	4%
O=[N+]([O-])c1ccc(N/N=C2/CCCCC2c2ccccn2)cc1 (centres undefined)	i	?	14%	-11%	-3%	0.92µM*
COc1ccccc1N(CC(=O)Nc1cccnc1)S(=O)(=O)c1ccccc1	?	i	0%	10%	?	17%
Cc1ccc([N+](=O)[O-])cc1NC(=S)NC(=O)CC(C)(C)C	18µM*	i	?	6%	-4%	?
O=C(NCc1cccc(Cl)c1)c1cc(COc2ccc3ncccc3c2)on1	3.3µM*	12µM*	-20%	-2%	17%	-21%
CCOc1ccc(S(=O)(=O)N2CCN(c3ccccc3F)CC2)c2cccnc12	?	i	-2%	16µM*	16%	-11%
C=CCN=c1scc(-c2ccc3c(c2)NC(=O)CO3)n1/N=C(\C)c1ccccn1	?	5.2µM*	?	-7%	?	?
O=C1/C(=C/c2ccc(F)cc2)Oc2cc(OC(=O)N3CCOCC3)ccc21	i	i	12%	-7%	-3%	11%
CCn1c(=O)c(C(C)=O)nc2ccccc21	i	i	10%	-5%	-14%	4%
Cn1nc(CC(=O)Nc2ccc3c(c2)OCCO3)c2ccccc2c1=O	i	?	-5%	-3%	-4%	-17%
COc1ccccc1-c1nnc2sc(COc3ccccc3)nn12	i	i	-2%[9.24 µM]	1%	3%	-15%
COc1cc2c(cc1NC(=O)CCCN1C(=O)CCC1=O)oc1ccccc12	i	i	0%	8%	0%	0%
CNC(=O)CN1C(=O)c2cccc3cccc1c23	i	i	3%	-3%	-1%	9%
C[C@H]1c2cccc(O)c2C(O)=C2C(=O)C3(O)C(O)=C(C(N)=O)C(=O)[C@@H](N(C)C)[C@@H]3[C@@H](O)[C@@H]21 (some centres undefined)	i	i	?	?	9%	?
O=C(NC12CC3CC(CC(C3)C1)C2)c1ccc(-c2ccc(Br)cc2)o1	?	i	-7%	?	21µM*	?
SMILES	KB-V1 cytotox	KB-3-1 tox	HT1080-NT tox	SW480 rerep	MCF10A rerep	HT1080 IDH1KD tx
COc1cccc(/C=C(/C(=O)OCC(N)=O)c2ccccc2)c1	?	i	-9%	-3%	-1%	-9%
CCC(=O)Nc1cc2[nH]c(=O)cc(C)c2cc1C	i	i	-8%	-22%	0.65µM*	-5%
Cc1cccc(-c2nc(Nc3ccc(N4CCOCC4)cc3)c3ccccc3n2)c1	?	i	-21%	-1%	21µM*	?
CC(=O)NC(c1ccccc1)c1cc([N+](=O)[O-])c2cccnc2c1O (centres undefined)	?	?	?	0%	?	13µM*
CCOc1ccc(C(=O)Nc2cccc3ncccc23)cc1Cl	?	i	10%	-10%	-3%	-12%
O=C(NCCc1cccs1)C1CC(c2c(Cl)cccc2Cl)=NO1 (centres undefined)	i	i	16%	12%	1%	-4%
CS(=O)(=O)N1CCC(C(=O)Nc2ccc(Oc3ccccc3)cc2)CC1	?	i	-22%	16µM*	9.2µM*	-17%
Cc1onc(-c2c(Cl)cccc2Cl)c1C(=O)N1CCc2ccccc2C1	21µM*	i	-16%	-94%	10%	-17%
CCOCCCNC(=O)c1c(NC(=O)c2nc(SCC)ncc2Cl)sc2c1CCCC2	i	i	/	/	/	/
COc1cc(C2C3=C(CCCC3=O)Nc3ccc4ncccc4c32)ccc1O (centres undefined)	i	?	?	23µM*	15µM*	6.5µM*
CCCCCn1c(=O)[nH]c2cc(C(=O)Nc3ccc(OC)c(OC)c3)ccc2c1=O	i	i	/	/	/	/
CC1CCCN(CCCNC(=O)c2cc3c(s2)-c2ccccc2OC3)C1 (centres undefined)	i	?	21µM*	?	?	?
COc1ccc(C(=O)CC(=O)C(=O)Nc2ccc(Cl)cc2)cc1	i	i	-2%	20%	17%	?
CS(=O)(=O)N1CCCC(C(=O)NCCc2ccccc2)C1 (centres undefined)	i	i	21%	16µM*	?	2%
CCOc1ccc(C2c3cc(OC)c(OC)cc3CC(=O)N2c2ccc(OC)cc2)cc1 (centres undefined)	?	18µM*	?	15µM*	124%	?
CCCCCN1CSC(=S)N(Cc2ccccc2)C1	?	?	-1%	?	?	-18%
CCc1nc2sc(C(C)=O)c(N)c2c2c1CCCC2	?	i	-2%	15µM*	2.9µM*	0%
Cn1c(=O)c2c(nc(NCc3cccnc3)n2Cc2cccc(C(F)(F)F)c2)n(C)c1=O	?	i	21µM*	-2%	9%	2%[9.24 µM]
CNC(=O)c1[nH]nc2c1CCc1cc(OC)ccc1-2	i	i	21%	?	1%	-2%
